Each structure is given as a SMILES string. Where “and” joins values, the source holds several entries; their conditions need not be identical. Equal values may be shown once. The panel holds about 83,000 compounds, 20% with a hit somewhere; the sample as a whole holds those more often.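 Testing used 96-well plates and a 48-hour single-concentration exposure. Example: -40 means 40% of the starting cells died.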 Calls of active or inactive are those of the source. The calls were made as follows: active = growth percent below 10; inactive = the rest.

What all share (assay): NCI-60 one-dose screen, 48 h (100 = growth as untreated, 0 = no growth, -100 = all killed)
Conditions in all cases: 10 µM unless noted

Experiment [1] relates to NCI-H23 lung.
In experiment [2] the test system is NCI-H226 lung.
The test system of experiment [3] is NCI-H322M lung.
The test system of experiment [4] is HOP-62 NSCLC.
Experiment [5] has as its system NCI-H460 lung.
Experiment [6] relates to HOP-92 NSCLC.
Experiment [7] deals with NCI-H522 lung.
The subject of experiment [8] is A549/ATCC NSCLC.
In experiment [9] the test system is 786-0 renal.
In experiment [10] the test system is COLO 205 colon.
Experiment [11] has as its system DU-145 prostate.
For experiment [12], the system named is K-562 leukemia.
Experiment [13] deals with MALME-3M melanoma.
For experiment [14], the system named is MDA-MB-231 breast.
Experiment [15] deals with RXF 393 renal.
Experiment [16] relates to SF-268 CNS.
For experiment [17], the system named is SF-295 CNS.
Experiment [18] has as its system SF-539 CNS.
In experiment [19] the test system is UACC-257 melanoma.
Experiment [20] deals with M14 melanoma.

For the compound `O=C1C=CC(=CC=C2N(Cc3ccc4ccccc4c3)c3ccccc3N2Cc2ccc3ccccc3c2)C=C1`, the growth in experiment [1] is 5.96% (active) and 26.9% (inactive); in experiment [2] it was 47.1% (inactive) and 48% (inactive); in experiment [3], 49.3% (inactive) and 59.1% (inactive); in [4], 37.3% (inactive) and 45.3% (inactive); in experiment [5], 15.7% (inactive) and 10.4% (inactive); in experiment [6], 3.18% (active) and -22.2% (active). The growth in experiment [7] is -12.5% (active) and 17.7% (inactive); in experiment [8], 30.5% (inactive) and 46.4% (inactive); in experiment [9], 51.2% (inactive) and 69.2% (inactive); in experiment [10], -29.1% (active) and 0.579% (active); in experiment [11], 43.2% (inactive) and 32.7% (inactive); in experiment [12], 13.5% (inactive) and 6.33% (active). The growth in experiment [13] was 4.02% (active) and 3.15% (active); in experiment [14], -40.7% (active) and -24.6% (active); in [15] it was 31.6% (inactive) and 30.9% (inactive); in experiment [16], 67.5% (inactive) and 56.8% (inactive); in experiment [17] it was 39.3% (inactive) and 58.2% (inactive); in experiment [18] it was 15.5% (inactive) and 16.9% (inactive). Besides, the growth in experiment [19] was -0.845% (active) and 20.9% (inactive); in [20], 20.8% (inactive) and 29.8% (inactive).

On to `O=C1/C(=C/C=C/c2ccco2)SC(=S)N1CC(=S)C1C=CS(=O)(=O)C1` (stereo not given), for which the growth in experiment [1] was 83.1% (inactive); in experiment [2], 89.1% (inactive); in [3] it was 38.8% (inactive); in experiment [4] it was 130% (inactive); in experiment [5], 29.2% (inactive); in experiment [6], 121% (inactive). Moreover, the growth is 32.5% (inactive) in experiment [7]; 47.7% (inactive) in [8]; 91.2% (inactive) in experiment [9]; 76% (inactive) in experiment [10]; 97.4% (inactive) in experiment [11]; 75% (inactive) in experiment [12]. Besides, the growth in experiment [13] is 83.3% (inactive); in experiment [14], 85.8% (inactive); in experiment [15], 79.4% (inactive); in [16], 91% (inactive); in [17], 88.9% (inactive); in experiment [18], 99% (inactive). The growth was 92.3% (inactive) in experiment [19] and 98.9% (inactive) in [20].

Regarding `O=C(CSc1nnc(-c2ccc(-c3nc4ccccc4[nH]3)cc2)o1)Nc1ccc(Br)cc1`, the growth in experiment [1] was 1.35% (active); in experiment [2], 74.4% (inactive); in experiment [3] it was 36.8% (inactive); in experiment [4], 3.07% (active); in experiment [5], -55.2% (active); in experiment [6], 9.82% (active). Moreover, the growth in experiment [7] is 12.8% (inactive); in experiment [8], 0.989% (active); in experiment [9] it was -40.9% (active); in experiment [10] it was 51.7% (inactive); in experiment [11], 13.8% (inactive); in experiment [12], 11% (inactive). Moreover, the growth in [13] is 31.9% (inactive); in [14], -29.1% (active); in experiment [15] it was -62% (active); in experiment [16], 48.7% (inactive); in [17], 53.8% (inactive); in [18], -89.8% (active). Also, the growth was 61.9% (inactive) in experiment [19] and -0.614% (active) in experiment [20].

As to `O=C1CC(c2ccc(I)cc2)OC2C=Cc3ccccc3C12` (stereo not given), the growth in experiment [1] was 98.2% (inactive); in [2], 90.7% (inactive); in [3], 103% (inactive); in experiment [4], 98.7% (inactive); in experiment [5], 108% (inactive); in [6], 101% (inactive). Moreover, the growth in experiment [7] is 86.9% (inactive); in experiment [8], 102% (inactive); in experiment [9] it was 99.2% (inactive); in experiment [10] it was 118% (inactive); in [11], 106% (inactive); in experiment [12], 102% (inactive). For the same compound, the growth in experiment [13] is 94.3% (inactive); in experiment [14] it was 97.6% (inactive); in experiment [15], 107% (inactive); in experiment [16], 114% (inactive); in [17] it was 99.9% (inactive); in [18], 106% (inactive). For the same compound, the growth in [19] is 113% (inactive); in [20] it was 108% (inactive).

As for `Nc1cccc(-n2c(COc3ccc(I)cc3)nc3ccccc32)c1`, the growth in experiment [1] is 75.6% (inactive) and 99.5% (inactive); in experiment [2], 57.2% (inactive) and 109% (inactive); in experiment [3] it was 94.4% (inactive) and 96.2% (inactive); in experiment [4] it was 86.9% (inactive) and 103% (inactive); in experiment [5], 86.2% (inactive) and 108% (inactive); in experiment [6], 63.3% (inactive) and 113% (inactive). Further, the growth in experiment [7] was 81.5% (inactive) and 107% (inactive); in experiment [8] it was 104% (inactive); in experiment [9] it was 106% (inactive) and 102% (inactive); in [10], 81.4% (inactive) and 109% (inactive); in [11] it was 96.2% (inactive) and 95.5% (inactive); in experiment [12] it was 61.5% (inactive) and 99.3% (inactive). In addition, the growth in [13] was 82.2% (inactive) and 96.1% (inactive); in experiment [14], 56% (inactive) and 102% (inactive); in experiment [15], 82.3% (inactive) and 106% (inactive); in [16] it was 74.4% (inactive) and 96.5% (inactive); in experiment [17], 89.8% (inactive) and 101% (inactive); in [18] it was 79.7% (inactive) and 97.7% (inactive). Also, the growth in experiment [19] is 99% (inactive) and 101% (inactive); in [20] it was 91.5% (inactive) and 108% (inactive).

As for `COc1cccc2nc(Nc3cccc(NC(=O)c4ccc(CN5CCN(C)CC5)c(C(F)(F)F)c4)c3)ccc12`, the growth in experiment [1] was -97.8% (active); in experiment [2], -93.4% (active); in [3], -100% (active); in [4], -78.5% (active); in experiment [5] it was -77.1% (active); in experiment [6] it was -66.7% (active). Further, the growth was -87% (active) in [7]; -70.5% (active) in [8]; -81.7% (active) in experiment [9]; -73.7% (active) in experiment [10]; -83.5% (active) in experiment [11]; 2.54% (active) in experiment [12]. The growth in experiment [13] is -96.4% (active); in experiment [14], -97.9% (active); in experiment [15] it was -98.5% (active); in experiment [16] it was -54.4% (active); in [17] it was -95.1% (active); in experiment [18], -100% (active). Also, the growth is -83.1% (active) in experiment [19] and -85.2% (active) in [20].

For the compound `COc1c2c(cc3c1C(CCc1ccccc1)N(C)CC3)OCO2` (stereo not given), the growth was 5.64% (active) in experiment [1]; -1.8% (active) in experiment [2]; 28.7% (inactive) in experiment [3]; 36.6% (inactive) in [4]; 1.55% (active) in experiment [5]; 1.44% (active) in experiment [6]. The growth was 11.4% (inactive) in experiment [7]; 21.4% (inactive) in [8]; 12.6% (inactive) in experiment [9]; -56.5% (active) in experiment [10]; 23.2% (inactive) in experiment [11]; 6.06% (active) in [12]. For the same compound, the growth in [13] is -65.8% (active); in [14] it was -11.7% (active); in [15] it was -12.1% (active); in [16], 23.2% (inactive); in [17], -70.1% (active); in [18], -40.2% (active). Further, the growth was 16.6% (inactive) in [19] and -26.4% (active) in experiment [20].

The record behind these values is PubChem BioAssay (NCI).
